Screening results from PubChem.
Rab9 promoter act – qHTS Assay for Rab9 Promoter Activators; Huh7 Rab9 promoter-luciferase reporter, luminescence, 24 h; Potency, µM (top dose mostly 9.22 µM), inactives show top-dose activation, negative = inhibition, hits mostly activators; 320,000 tested, 2.8% active; also: % of control where 0% means no effect; nearly all actives have a fitted effect of over 60% in size
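Luminescence from Amplite-detected luciferase (10 minutes, ambient) reports Rab9 promoter activation. Before that, stable Rab9-luciferase Huh7 cells (1500/well, reduced-serum OP-MEM I plus 10% FBS) were exposed to compound for 24 hours at 37C.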
SMN2 splice up – qHTS Assay for Enhancers of SMN2 Splice Variant Expression | HEK293 SMN2-luciferase splicing reporter, luminescence, 30-36 h | Potency, µM (top dose mostly 46.1 µM), inactives show at the top dose activity change, positive = activation, usual class: activators | 210,000 tested, 2.8% active; also: % of control where 0% means no effect; nearly all actives have a fitted effect of over 55% in size
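qHTS luciferase splicing reporter: luminescence rises when SMN2 exon 7 is included in transfected HEK293 cells. Compound exposure lasted 30-36 h at 37C, with 4.5 mM final sodium butyrate as control, followed by a ONE-Glo read.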
FLuc counter – qHTS profiling assay for firefly luciferase inhibitor/activator using purifed enzyme and Km concentrations of substrates (counterscreen for miR-21 project). Luciferin 4-monooxygenase (Photinus pyralis), P08659. purified FLuc, Km substrates, luminescence inhibition. Potency, µM (doses to about 57.5 µM), inactives show at the top dose activity change, negative = inhibition, usual class: inhibitors. 360,000 tested, 6.9% active. AID 588342, 2011;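 also: plate controls were vehicle for no effect and reference inhibitor for full effect; nearly all actives have a fitted effect of over 55% in size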
Target sequence (P08659 whole entry, looked up): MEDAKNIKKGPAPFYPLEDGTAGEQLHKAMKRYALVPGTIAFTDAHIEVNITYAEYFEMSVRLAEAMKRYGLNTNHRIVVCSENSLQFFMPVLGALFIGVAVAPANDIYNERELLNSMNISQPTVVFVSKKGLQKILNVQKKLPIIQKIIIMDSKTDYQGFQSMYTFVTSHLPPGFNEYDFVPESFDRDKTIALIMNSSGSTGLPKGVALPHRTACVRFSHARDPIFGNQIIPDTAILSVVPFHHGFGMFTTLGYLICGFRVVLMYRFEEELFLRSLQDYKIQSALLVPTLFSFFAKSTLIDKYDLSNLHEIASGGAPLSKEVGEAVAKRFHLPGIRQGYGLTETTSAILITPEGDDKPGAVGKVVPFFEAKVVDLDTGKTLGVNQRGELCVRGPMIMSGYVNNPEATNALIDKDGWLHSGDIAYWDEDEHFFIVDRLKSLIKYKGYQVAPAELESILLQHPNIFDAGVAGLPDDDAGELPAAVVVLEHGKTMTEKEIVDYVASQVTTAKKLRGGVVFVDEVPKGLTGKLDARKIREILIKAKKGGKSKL
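Purified P. pyralis luciferase (10nM final) with 10uM D-luciferin and 10uM ATP (Km levels) in 50mM Tris acetate pH 7.5, 10mM Mg acetate, 0.01% Tween-20, 0.05% BSA; qHTS 6-point titration, ~60 µM downward; luminescence read.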
ELG1 genotoxic – qHTS screen for small molecules that induce genotoxicity in human embryonic kidney (HEK293T) cells expressing luciferase-tagged ELG1 | HEK293T ELG1-luciferase reporter, luminescence, 16 h | Potency, µM (highest dose often 46 µM), without a hit: at the top dose activity change, positive = activation, usual class: activators | 330,000 tested, 1.3% active | AID 504466, 2011; also: % of control where 0% means no effect; nearly all actives have a fitted effect of over 60% in size
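ELG1-luciferase HEK293T cells, 2,000/well; compound pinned in; 16 hr, 37 °C, 5% CO2; ONE-Glo, 30 min RT; luminescence on CCD imager.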
NPC1 prom act – qHTS Assay for NPC1 Promoter Activators. Potency, µM (top dose mostly 9.22 µM), for inactives: at the highest dose activation, hits mostly activators. 320,000 tested, 2.4% active. Huh7 NPC1 promoter luciferase reporter, 24 h; also: % of control where 0% means no effect; nearly all actives have a fitted effect of over 60% in size
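Stable NPC1-promoter luciferase Huh7 line; cpd (DMSO) 24 h, 37 °C, 5% CO2; Amplite luciferase reagent 10 min RT; luminescence readout. qHTS format.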
Active calls of the source: *; u = inconclusive; x = no result shown. An excerpt weighted towards active compounds, which were near 7.4% of everything screened. Calls follow the shape of the dose curve; as a rule, active = well fitted curve in the direction sought with a large enough effect; inconclusive = small, poorly fitted or top-dose-only effect, or another doubt; inactive = no such curve, though single readings can be large; an effect the other way counts as inactive or inconclusive. Potency is read from the fitted curve at half-maximal effect.

SMILES | Rab9 promoter act | SMN2 splice up | FLuc counter | ELG1 genotoxic | NPC1 prom act
COc1ccc(/C=C(\C#N)C(=O)Nc2ccccn2)cc1 | -7% | x | 2.1µM* | u | -8%
CNC(=O)Nc1ccc(C2SCCS2)cc1 | 4% | x | 17µM* | 9% | 18%
Cc1ccc(C(=O)NCC(=O)NC2CCCC2)cc1 | 0% | 23% | 3% | 1% | 0%
CCOCCCNC(=O)c1ccc2c(c1)OCO2 | u | 14µM* | u | 10% | 18%
C/C(=N\NC(=O)c1c(Br)c(C)nn1C)c1cccc(NC(=O)c2ccccc2C)c1 | -5% | -3% | 12µM* | 1% | 2%
COc1cccc(NC(=O)c2ccccc2C(F)(F)F)c1 | 4% | 10% | 0% | -1% | -5%
O=C(c1ccc(N2CCCC2=O)cc1)N1CCN(c2ccccc2F)CC1 | -2% | x | 1% | 0% | 0%
Cc1ccccc1Nc1nnc(SCC(=O)NCC2CCCO2)s1 (stereo unspecified) | x | x | x | 2% | x
O=C(Nc1ccc(O)cc1C(=O)O)c1cccc(Br)c1 | 6% | -6% | 21µM* | -1% | 2%
CCC1CCCCN1C(=O)COc1ccc(S(=O)(=O)N2CCOCC2)cc1Cl (stereo unspecified) | -4% | x | -2% | 2% | -1%
COc1ccc(Br)cc1C(=O)Nc1ccc2oc(-c3cccnc3)nc2c1 | x | -13% | -1% | x | x
O=C(O)C1CCC(c2ccc(-c3ccccc3)cc2)CC1 (stereo unspecified) | u | x | 6.7µM* | u | 2.8µM*
COCCN1CCN(C(=O)c2cc(COc3ccc(Cl)cc3OC)on2)CC1 | 3.2µM* | x | 11µM* | 21µM* | u
c1ccc(-c2cc(CSc3nc4ccccc4[nH]3)on2)cc1 | -10% | x | u | u | -2%
CN(CCC1CCCCO1)C(=O)c1cc(COc2ccc(F)cc2F)on1 (stereo unspecified) | 5% | x | -13% | -2% | 6%
COCCNC(=O)c1cc(-c2cccc(OC)c2)on1 | 3.2µM* | 11µM* | 12µM* | u | 3.5µM*
COc1cc(SC)ccc1C(=O)Nc1ccc2c(c1)CCC2 | 4µM* | x | 2.1µM* | u | 4µM*
COc1ccc(CNC(=O)CCC(=O)Nc2nnc(CC(C)C)s2)cc1 | 0% | x | -1% | 1% | -6%
CCN(CC)c1ccc(C=Nc2ccc(N(C)C)cc2)c(O)c1 | 15% | -1% | 8.5µM* | 13µM* | 0%
C=CCn1c2ccccc2c(=O)c2cc(C#CC[C@@H](C)O)ccc21 | u | x | 2.1µM* | u | 3.2µM*
Cc1ccc(SCC(=O)Nc2ccc(N3CCN(C)CC3)c(F)c2)cc1 | u | 10% | 15µM* | u | u
COc1ccc(Nc2oc(-c3ccccc3)nc2C#N)cc1 | 1.6µM* | u | u | u | 1.8µM*
Cc1cc(NCCN2CCOCC2)n2ncc(-c3ccccc3)c2n1 | 1.6µM* | 14µM* | 7.6µM* | 8.2µM* | 0.71µM*
COc1ccc(NS(=O)(=O)c2cccc(NC(=O)COc3ccccc3[N+](=O)[O-])c2)cc1 | x | x | x | 0% | x
CCn1c(C)cc(/C=C2/SC(=O)N(CC(=O)N3CCCC3)C2=O)c1C | 11% | x | 21µM* | -9% | 8%
COc1ccc(/C=C/C(=O)c2ccncc2)c2ccccc12 | -5% | -57% | u | -4% | 2%
O=C(Nc1nc(COc2ccccc2)cs1)C1CCC1 | u | 13% | 12µM* | u | u
COc1ccccc1CNCC(=O)Nc1ccc(N2CCOCC2)cc1 | -14% | u | 0% | 1% | -4%
